Reference: PubChem BioAssay (Tox21)
Results filed as inconclusive are left out. Where a call stands in place of a potency, no number is given. Active and inactive are the calls of the source. Unless noted, calls come from the whole dose curve; as a rule, active = well fitted curve in the direction sought with a large enough effect in the repeat runs; inconclusive = weak or mixed curves; inactive = no such curve, though single readings can be large; an effect the other way counts as inactive or inconclusive.

Assays:
[1] = qHTS assay for small molecules that induce genotoxicity in human embryonic kidney cells expressing luciferase-tagged ATAD5 (AID 651632); note: nearly all actives have a fitted effect of over 15% in size
Method in brief: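 Increased luciferase signal from ATAD5-tagged reporter cells indicates DNA-damage-driven ATAD5 induction. HEK293T cells are treated for 16 hr at 37C before detection with Amplite.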

[2] = qHTS assay for small molecule agonists of the p53 signaling pathway - cell viability (AID 651633; calls by dose curve;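 note: p53RE-bla HCT reporter cells with a stable beta-lactamase p53 reporter; nearly all actives have a fitted effect of over 30% in size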)
Method in brief: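 Viability counter-read: CellTiter-Glo luminescence (30 min, room temperature) in the same p53RE-bla plates. These plates had been exposed to compounds for 16 h at 37 C.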

[3] = qHTS assay for small molecules that induce genotoxicity in human embryonic kidney cells expressing luciferase-tagged ATAD5 - cell viability (AID 651634; calls by dose curve; note: nearly all actives have a fitted effect of over 25% in size)
Method in brief: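 Cytotoxicity counterscreen in HEK293T cells bearing an ATAD5-luciferase reporter: live-cell protease activity measured by CellTiter-Fluor fluorescence after 15.5 hr compound exposure.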

[4] = qHTS assay for small molecule disruptors of the mitochondrial membrane potential - cell viability (AID 720634; calls by dose curve;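 note: human HepG2 liver cancer cells; nearly all actives have a fitted effect of over 20% in size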)
Method in brief: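 After overnight attachment at 37 C, HepG2 cells received compound or DMSO vehicle for 1 hr. Viability is then taken from ATP-driven luminescence following a 30 min room-temperature CellTiter-Glo step.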

[5] = qHTS assay to test for compound auto fluorescence at 590 nm (red) in HepG2 cells (AID 720674)
Method in brief: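 We screened compounds on adherent HepG2 cells, incubating them for an hour at 37 C in 5% CO2 before reading emission at 590 nm under 540 nm excitation; values reflect equivalence to Rose Bengal sodium fluorescence.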

[6] = qHTS assay to test for compound auto fluorescence at 535 nm (green) in HepG2 cells (AID 720675)
[7] = qHTS assay to test for compound auto fluorescence at 460 nm (blue) in HEK293 cells (AID 720678)
Method in brief: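 Triamterene serves as the blue fluorophore standard. Compound signal at 405/460 nm is read in HEK293 wells (2,000 cells, 10% dialyzed FBS) after overnight treatment at 37C.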

[8] = qHTS assay to test for compound auto fluorescence at 590 nm (red) in HEK293 cells (AID 720679)
Method in brief: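 We plated HEK293 cells in 10% dialyzed FBS medium, let them adhere for 4-5 hr, then added 23 nL compound. Overnight at 37C and 5% CO2 preceded fluorescence measurement at 540/590nm.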

[9] = qHTS assay to test for compound auto fluorescence at 535 nm (green) in HEK293 cells (AID 720680)
[10] = qHTS assay to test for compound auto fluorescence at 460 nm (blue) in HEK293 cell free culture (AID 720681)
Method in brief: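 Blue fluorescence (Ex 405/Em 460 nm, triamterene-equivalent) was read immediately after pin transfer of compound or DMSO into medium (DMEM, 10% FBS) without cells.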

[11] = qHTS assay to test for compound auto fluorescence at 535 nm (green) in HEK293 cell free culture (AID 720682)
Method in brief: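 Cell-free medium (DMEM, 10% FBS) receives compound or DMSO by pintool. Plate read directly at Ex 485/Em 535 nm. Signal converted to fluorescein equivalency.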

[12] = qHTS assay to test for compound auto fluorescence at 590 nm (red) in HEK293 cell free culture (AID 720683)
Method in brief: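 Red-channel autofluorescence of compounds in culture medium (DMEM, 10% FBS), no cells, measured at 540/590 nm. Rose Bengal sodium is the reference fluorophore for equivalence.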

[13] = qHTS assay to test for compound auto fluorescence at 590 nm (red) in HepG2 cell free culture (AID 720684)
Method in brief: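 Steps: dispense MEM/10% FBS medium, no cells; pin compound or DMSO vehicle; read red channel, Ex/Em 540/590 nm. Output given as Rose Bengal sodium equivalents.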

[14] = qHTS assay to test for compound auto fluorescence at 460 nm (blue) in HepG2 cell free culture (AID 720685)
Method in brief: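 Compound (23 nL) or DMSO pinned into cell-free MEM with 10% FBS; blue fluorescence read at 405/460 nm excitation/emission, expressed as auto-fluorescence equivalency to triamterene.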

[15] = qHTS assay to test for compound auto fluorescence at 535 nm (green) in HepG2 cell free culture (AID 720686)
[16] = qHTS assay to test for compound auto fluorescence at 460 nm (blue) in HepG2 cells (AID 720687)
Method in brief: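 Blue-channel autofluorescence (Ex/Em 405/460 nm, triamterene-equivalent) was measured after 1 hr compound exposure at 37 C, 5% CO2. Cells were HepG2, plated overnight at 37 C in MEM plus 10% FBS.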

[17] = molecular target: Glucocorticoid receptor (Homo sapiens) (UniProt P04150); test: qHTS assay to identify small molecule agonists of the glucocorticoid receptor (GR) signaling pathway (AID 720691; active = well fitted activation curve with a large enough effect in the signal ratio in the repeat runs, not every such curve was filed as active; the % refers to the signal ratio); settings: GR-bla HeLa, beta-lactamase reporter ratio, 18 h; activation: at 62.4 µM (top of the series)
Chain of Glucocorticoid receptor (Homo sapiens) (P04150 whole entry, looked up): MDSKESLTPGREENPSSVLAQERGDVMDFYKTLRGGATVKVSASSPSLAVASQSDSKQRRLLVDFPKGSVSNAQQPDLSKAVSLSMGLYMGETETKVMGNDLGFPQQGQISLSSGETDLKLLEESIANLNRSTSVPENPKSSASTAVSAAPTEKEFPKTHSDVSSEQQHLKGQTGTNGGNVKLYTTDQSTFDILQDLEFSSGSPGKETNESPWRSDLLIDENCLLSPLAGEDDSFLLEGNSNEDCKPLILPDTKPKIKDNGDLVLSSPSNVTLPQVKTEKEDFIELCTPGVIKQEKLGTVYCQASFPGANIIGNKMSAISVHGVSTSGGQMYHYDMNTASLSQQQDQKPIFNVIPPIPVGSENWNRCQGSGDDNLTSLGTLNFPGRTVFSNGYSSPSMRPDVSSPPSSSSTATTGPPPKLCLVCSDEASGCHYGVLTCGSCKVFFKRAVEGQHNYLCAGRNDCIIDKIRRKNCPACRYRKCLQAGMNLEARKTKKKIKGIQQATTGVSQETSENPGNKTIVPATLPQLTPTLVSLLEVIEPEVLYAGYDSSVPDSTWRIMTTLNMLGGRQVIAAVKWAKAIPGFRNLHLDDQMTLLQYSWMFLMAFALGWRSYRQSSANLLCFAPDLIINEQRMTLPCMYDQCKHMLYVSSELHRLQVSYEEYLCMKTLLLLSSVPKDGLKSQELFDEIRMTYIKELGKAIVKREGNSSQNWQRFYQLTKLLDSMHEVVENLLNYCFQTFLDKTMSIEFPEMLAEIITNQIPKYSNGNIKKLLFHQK
Method in brief: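 Agonist mode in a HeLa line carrying a GRE-controlled beta-lactamase reporter. Compounds act for 18 h at 37 C before a 2 h room-temperature FRET substrate step and fluorescence reading.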

[18] = molecular target: Glucocorticoid receptor (Homo sapiens) (UniProt P04150); test: qHTS assay to identify small molecule antagonists of the glucocorticoid receptor (GR) signaling pathway (AID 720692; active = well fitted inhibition curve with a large enough effect in the signal ratio in the repeat runs, not every such curve was filed as active; the % refers to the signal ratio; note: potency is the fitted concentration of half-maximal effect)
Method in brief: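 Cells plated, rested 4 h at 37 C/5% CO2; compounds in DMSO pin-transferred; dexamethasone added to 5 nM final; 18 h at 37 C; B/G FRET substrate added, 2 h room temperature; fluorescence measured.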

Row | Compound | Potency [1] | Potency [2] | Potency [3] | Potency [4] | Potency [5] | Potency [6] | Potency [7] | Potency [8] | Potency [9] | Potency [10] | Potency [11] | Potency [12] | Potency [13] | outcome [14] | Potency [15] | outcome [16] | Potency [17] | Potency [18]
1 | CC(=O)O[C@H]1CC[C@@]2(C)C(=CC[C@@H]3[C@@H]2CC[C@]2(C)C(c4cccnc4)=CC[C@@H]32)C1 | inactive | inactive | inactive | inactive | inactive | inactive | inactive | inactive | inactive | inactive | inactive | inactive | inactive | inactive | inactive | inactive | inactive | 
2 | Cc1cc(C(=O)NNCc2ccccc2)no1 | inactive | inactive | inactive | inactive | inactive | inactive | inactive | inactive | inactive | inactive | inactive | inactive | inactive | inactive | inactive | inactive | inactive | 
3 | O=C(OC1C[C@@H]2CC3C[C@H](C1)N2CC3=O)c1c[nH]c2ccccc12 (stereo partly drawn) | inactive | inactive | inactive | inactive | inactive | inactive | inactive | inactive | inactive | inactive | inactive |  | inactive | inactive | inactive | inactive | inactive | inactive
4 | OCCN1CCN(CC/C=C2/c3ccccc3Sc3ccc(Cl)cc32)CC1 | inactive | inactive | inactive | inactive | inactive | inactive | inactive | inactive | inactive | inactive | inactive | inactive | inactive | inactive | inactive | inactive | inactive | inactive
5 | Cc1cc(C)c(NC(=O)C[C@H](CC(=O)O)c2cccc3ccccc23)c(C(=O)N2CCC3(CCCC3)CC2)c1 | inactive | inactive | inactive | inactive | inactive | inactive | inactive | inactive | inactive | inactive | inactive | inactive | inactive | inactive | inactive | inactive | inactive | 10.7 µM (active)
6 | COC(=O)CC[C@H](N)C(=O)O | inactive | inactive | inactive | inactive | inactive | inactive | inactive | inactive | inactive | inactive | inactive | inactive | inactive | inactive | inactive | inactive | inactive | inactive
7 | CCCCC/C=C\CCC(=O)N[C@H]1[C@H](Oc2c3cc4cc2Oc2ccc(cc2Cl)[C@@H](O[C@@H]2O[C@H](CO)[C@@H](O)[C@H](O)[C@H]2NC(C)=O)[C@@H]2NC(=O)[C@H](NC(=O)[C@@H]4NC(=O)[C@H]4NC(=O)[C@@H](Cc5ccc(c(Cl)c5)O3)NC(=O)[C@H](N)c3ccc(O)c(c3)Oc3cc(O)cc4c3)c3ccc(O)c(c3)-c3c(O[C@H]4O[C@H](CO)[C@@H](O)[C@H](O)[C@@H]4O)cc(O)cc3[C@@H](C(=O)O)NC2=O)O[C@H](CO)[C@@H](O)[C@@H]1O | inactive | inactive | inactive | inactive | inactive | inactive | inactive | inactive | inactive | inactive | inactive | inactive | inactive | inactive | inactive | inactive | inactive | inactive
8 | CC1=C(/C=C/C(C)=C/C=C/C(C)=C/C=C/C=C(C)/C=C/C=C(C)/C=C/C2=C(C)C(=O)CCC2(C)C)C(C)(C)CCC1=O | inactive | inactive | inactive | inactive | inactive | inactive | inactive | inactive | inactive | inactive | inactive |  | inactive | inactive | inactive | inactive | inactive | 
9 | [O]=[Bi][O]C(=O)[O][Bi]=[O] | inactive | inactive | inactive | inactive | inactive | inactive | inactive | inactive | inactive | inactive | inactive | inactive | inactive | inactive | inactive | inactive | inactive | inactive
10 | CN[C@@H]1[C@H](O[C@H]2[C@H](O[C@H]3[C@H](O)[C@@H](O)[C@H](N=C(N)N)[C@@H](O)[C@@H]3N=C(N)N)O[C@@H](C)[C@]2(O)CO)O[C@@H](CO)[C@H](O)[C@H]1O | inactive | inactive | inactive | inactive | inactive | inactive | inactive | inactive | inactive | inactive | inactive | inactive | inactive |  | inactive | inactive | inactive | inactive
11 | NC(=O)C[C@@H](N)C(=O)O | inactive | inactive | inactive | inactive | inactive | inactive | inactive | inactive | inactive | inactive | inactive | inactive | inactive | inactive | inactive | inactive | inactive | inactive
12 | CC(=O)N=c1sc(S(N)(=O)=O)nn1C | inactive | inactive | inactive | inactive | inactive | inactive | inactive | inactive | inactive | inactive | inactive | inactive | inactive |  | inactive | inactive | inactive | inactive
13 | O=C(O)CC/C=C\CC[C@@H]1[C@@H](N2CCCCC2)[C@@H](O)C[C@@H]1OCc1ccc(-c2ccccc2)cc1 | inactive | inactive | inactive | inactive | inactive | inactive | inactive | inactive | inactive | inactive | inactive | inactive | inactive | inactive | inactive | inactive | inactive | inactive
14 | CN1CCC(OC(=O)C(Oc2ccc(Cl)cc2)Oc2ccc(Cl)cc2)CC1 | inactive | inactive | inactive | inactive | inactive | inactive | inactive | inactive | inactive | inactive | inactive |  | inactive | inactive | inactive | inactive | inactive | 
